# Measured values from the supplement of paper PMC4466140.
# Columns and labels:
# Assay in all cases: SPOT peptide array binding signal intensity (averaged, normalized) (arbitrary units (background-subtracted, floor 0; scale differs between SH3 domains)); higher = stronger binding of the SH3 domain to the peptide
# [1] = target: AgAbp1
# Procedure, shortened: (§1)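 Detection of bound protein relied on anti-GST antibody, an HRP anti-mouse secondary and luminol, with imaging and quantification in Genespotter. The bound protein was GST-fused SH3 domains from four yeast species, incubated at 10 μg/ml overnight at 4°C in TBS-based blocking buffer on cellulose membranes carrying synthetic 15-mer peptides with cysteines replaced by serines. Binding signal is normalized, background-subtracted spot intensity averaged over replicates, in arbitrary units that differ between domains.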
# [2] = target: AgBbc1
# Procedure, shortened: as §1
# [3] = target: AgBem1-D1
# Procedure, shortened: as §1
# [4] = target: AgBzz1-D1
# Procedure, shortened: as §1
# [5] = target: AgBzz1-D2
# Procedure, shortened: as §1
# [6] = target: AgCyk3
# Procedure, shortened: as §1
# [7] = target: AgFus1
# Procedure, shortened: as §1
# [8] = target: AgHof1
# Procedure, shortened: as §1
# [9] = target: AgHse1
# Procedure, shortened: as §1
# [10] = target: AgLsb1
# Procedure, shortened: as §1
# [11] = target: AgLsb4
# Procedure, shortened: as §1
# [12] = target: AgMyo5
# Procedure, shortened: as §1
# [13] = target: AgNbp2
# Procedure, shortened: as §1
# [14] = target: AgRvs167
# Procedure, shortened: as §1
# [15] = target: AgSho1
# Procedure, shortened: as §1
# [16] = target: AgSla1-D1-D2
# Procedure, shortened: as §1
# [17] = target: AgSla1-D3
# Procedure, shortened: as §1
# [18] = target: CaAbp1-D1
# Procedure, shortened: as §1
# [19] = target: CaAbp1-D2
# Procedure, shortened: as §1
# [20] = target: CaBbc1
# Procedure, shortened: as §1
# [21] = target: CaBem1-D1
# Procedure, shortened: as §1
# [22] = target: CaBzz1-D1
# Procedure, shortened: as §1
# [23] = target: CaBzz1-D2
# Procedure, shortened: as §1
# [24] = target: CaCyk3
# Procedure, shortened: as §1
# [25] = target: CaFus1
# Procedure, shortened: as §1
# [26] = target: CaHof1
# Procedure, shortened: as §1
# [27] = target: CaHse1
# Procedure, shortened: as §1
# [28] = target: CaLsb1
# Procedure, shortened: as §1
# [29] = target: CaLsb4
# Procedure, shortened: as §1
# [30] = target: CaMyo5
# Procedure, shortened: as §1
# [31] = target: CaNbp2
# Procedure, shortened: as §1
# [32] = target: CaRvs167
# Procedure, shortened: as §1
# [33] = target: CaRvs167-3
# Procedure, shortened: as §1
# [34] = target: CaSho1
# Procedure, shortened: as §1
# [35] = target: CaSla1-D1-D2
# Procedure, shortened: as §1
# [36] = target: CaSla1-D3
# Procedure, shortened: as §1
# [37] = target: ScAbp1
# Procedure, shortened: as §1
# [38] = target: ScBbc1
# Procedure, shortened: as §1
# [39] = target: ScBem1-D1
# Procedure, shortened: as §1
# [40] = target: ScBzz1-D1
# Procedure, shortened: as §1
# [41] = target: ScBzz1-D2
# Procedure, shortened: as §1
# [42] = target: ScCyk3
# Procedure, shortened: as §1
# [43] = target: ScFus1
# Procedure, shortened: as §1
# [44] = target: ScHof1
# Procedure, shortened: as §1
# [45] = target: ScHse1
# Procedure, shortened: as §1
# [46] = target: ScLsb1
# Procedure, shortened: as §1
# [47] = target: ScLsb2
# Procedure, shortened: as §1
# [48] = target: ScLsb3
# Procedure, shortened: as §1
# [49] = target: ScLsb4
# Procedure, shortened: as §1
# [50] = target: ScMyo3
# Procedure, shortened: as §1
# [51] = target: ScMyo5
# Procedure, shortened: as §1
# [52] = target: ScNbp2
# Procedure, shortened: as §1
# [53] = target: ScPex13
# Procedure, shortened: as §1
# [54] = target: ScRvs167
# Procedure, shortened: as §1
# [55] = target: ScSho1
# Procedure, shortened: as §1
# [56] = target: ScSla1-D1-D2
# Procedure, shortened: as §1
# [57] = target: ScSla1-D3
# Procedure, shortened: as §1
# [58] = target: SpAbp1-D1
# Procedure, shortened: as §1
# [59] = target: SpBbc1
# Procedure, shortened: as §1
# [60] = target: SpBzz1-D1
# Procedure, shortened: as §1
# [61] = target: SpBzz1-D2
# Procedure, shortened: as §1
# [62] = target: SpCyk3
# Procedure, shortened: as §1
# [63] = target: SpHof1
# Procedure, shortened: as §1
# [64] = target: SpHof1-2
# Procedure, shortened: as §1
# [65] = target: SpHof1-3
# Procedure, shortened: as §1
# [66] = target: SpHse1
# Procedure, shortened: as §1
# [67] = target: SpLsb1
# Procedure, shortened: as §1
# [68] = target: SpLsb4
# Procedure, shortened: as §1
# [69] = target: SpMyo1
# Procedure, shortened: as §1
# [70] = target: SpNbp2
# Procedure, shortened: as §1
# [71] = target: SpPex13
# Procedure, shortened: as §1
# [72] = target: SpRvs167
# Procedure, shortened: as §1
# [73] = target: SpSla1-D1-D2
# Procedure, shortened: as §1
# [74] = target: SpSla1-D3
# Procedure, shortened: as §1
binder,measurement,setting,value
PLQSKIPMLPSRRTM,SPOT peptide array binding signal intensity,[1],98.5
same,SPOT peptide array binding signal intensity,[2],267
same,SPOT peptide array binding signal intensity,[3],26.5
same,SPOT peptide array binding signal intensity,[4],48
same,SPOT peptide array binding signal intensity,[5],9
same,SPOT peptide array binding signal intensity,[6],3
same,SPOT peptide array binding signal intensity,[7],98.5
same,SPOT peptide array binding signal intensity,[8],211
same,SPOT peptide array binding signal intensity,[9],300
same,SPOT peptide array binding signal intensity,[10],555
same,SPOT peptide array binding signal intensity,[11],4990
same,SPOT peptide array binding signal intensity,[12],≤ 0
same,SPOT peptide array binding signal intensity,[13],302
same,SPOT peptide array binding signal intensity,[14],483
same,SPOT peptide array binding signal intensity,[15],131
same,SPOT peptide array binding signal intensity,[16],28
same,SPOT peptide array binding signal intensity,[17],6.5
same,SPOT peptide array binding signal intensity,[18],470
same,SPOT peptide array binding signal intensity,[19],342
same,SPOT peptide array binding signal intensity,[20],694
same,SPOT peptide array binding signal intensity,[21],10.5
same,SPOT peptide array binding signal intensity,[22],274
same,SPOT peptide array binding signal intensity,[23],224
same,SPOT peptide array binding signal intensity,[24],18.5
same,SPOT peptide array binding signal intensity,[25],897
same,SPOT peptide array binding signal intensity,[26],1
same,SPOT peptide array binding signal intensity,[27],195
same,SPOT peptide array binding signal intensity,[28],18.2
same,SPOT peptide array binding signal intensity,[29],5220
same,SPOT peptide array binding signal intensity,[30],30
same,SPOT peptide array binding signal intensity,[31],881
same,SPOT peptide array binding signal intensity,[32],1060
same,SPOT peptide array binding signal intensity,[33],4
same,SPOT peptide array binding signal intensity,[34],400
same,SPOT peptide array binding signal intensity,[35],1030
same,SPOT peptide array binding signal intensity,[36],332
same,SPOT peptide array binding signal intensity,[37],34.5
same,SPOT peptide array binding signal intensity,[38],246
same,SPOT peptide array binding signal intensity,[39],2
same,SPOT peptide array binding signal intensity,[40],≤ 0
same,SPOT peptide array binding signal intensity,[41],27
same,SPOT peptide array binding signal intensity,[42],9
same,SPOT peptide array binding signal intensity,[43],218
same,SPOT peptide array binding signal intensity,[44],79
same,SPOT peptide array binding signal intensity,[45],127
same,SPOT peptide array binding signal intensity,[46],287
same,SPOT peptide array binding signal intensity,[47],629
same,SPOT peptide array binding signal intensity,[48],5990
same,SPOT peptide array binding signal intensity,[49],2850
same,SPOT peptide array binding signal intensity,[50],≤ 0
same,SPOT peptide array binding signal intensity,[51],≤ 0
same,SPOT peptide array binding signal intensity,[52],760
same,SPOT peptide array binding signal intensity,[53],945
same,SPOT peptide array binding signal intensity,[54],2220
same,SPOT peptide array binding signal intensity,[55],586
same,SPOT peptide array binding signal intensity,[56],999
same,SPOT peptide array binding signal intensity,[57],514
same,SPOT peptide array binding signal intensity,[58],149
same,SPOT peptide array binding signal intensity,[59],14
same,SPOT peptide array binding signal intensity,[60],953
same,SPOT peptide array binding signal intensity,[61],2
same,SPOT peptide array binding signal intensity,[62],16
same,SPOT peptide array binding signal intensity,[63],61.2
same,SPOT peptide array binding signal intensity,[64],76.2
same,SPOT peptide array binding signal intensity,[65],108
same,SPOT peptide array binding signal intensity,[66],272
same,SPOT peptide array binding signal intensity,[67],612
same,SPOT peptide array binding signal intensity,[68],5580
same,SPOT peptide array binding signal intensity,[69],61.5
same,SPOT peptide array binding signal intensity,[70],118
same,SPOT peptide array binding signal intensity,[71],224
same,SPOT peptide array binding signal intensity,[72],2200
same,SPOT peptide array binding signal intensity,[73],68
same,SPOT peptide array binding signal intensity,[74],173
